Compound activity: PubChem BioAssay, The Scripps Research Institute Molecular Screening Center
FBW7 activator: FBW7 E3 ligase activators, primary screen, biochemical, AlphaScreen, human. hit rate 0.13% among 650,000. normalized activity (activation), % at 26.1 µM. F-box/WD repeat-containing protein 7 (Homo sapiens), Q969H0. AlphaScreen FBW7–phospho-cyclin E peptide binding, activator screen; in the data active means normalized activity above about 1.9%;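 further: purified mutant Fbw7 with reduced substrate affinity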
GPR151 activ: activators of human GPR151, primary screen, cell-based, PathHunter beta-arrestin, luminescence; G-protein coupled receptor 151 (Homo sapiens), Q8TDV0; PathHunter beta-arrestin GPR151 cells; activation, % at 11.2 µM; hit rate 1% among 650,000; AID 1508602, 2020; in the data active means activation above about 4.9%;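 further: 0% = median of compound wells and 100% = cells with positive control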
Target sequence (Q8TDV0 whole entry, looked up): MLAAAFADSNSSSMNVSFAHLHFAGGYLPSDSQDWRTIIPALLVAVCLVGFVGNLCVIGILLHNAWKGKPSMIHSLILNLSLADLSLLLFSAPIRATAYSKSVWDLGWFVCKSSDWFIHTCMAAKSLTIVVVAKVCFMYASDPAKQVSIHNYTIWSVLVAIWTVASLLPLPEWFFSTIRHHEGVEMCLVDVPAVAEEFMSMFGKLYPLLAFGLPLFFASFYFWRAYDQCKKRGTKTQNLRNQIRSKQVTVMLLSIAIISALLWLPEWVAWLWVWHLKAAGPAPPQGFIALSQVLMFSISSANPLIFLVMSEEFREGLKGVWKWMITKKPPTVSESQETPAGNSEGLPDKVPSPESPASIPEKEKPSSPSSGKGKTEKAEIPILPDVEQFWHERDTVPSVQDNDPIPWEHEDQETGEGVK
MITF inh: MITF inhibitors, primary screen, biochemical, AlphaScreen, human; AlphaScreen MITF homodimerization, bead proximity signal; inhibition, % at 2.6 µM; hit rate 0.91% among 650,000; in the data active means inhibition above about 50%;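 further: 0% = vehicle wells with protein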
TEAD-YAP block: TEAD-YAP interaction inhibition, primary screen, TEAD-YAP interaction inhibitor project, luminescence, HEK-TIYL cells | AID 1259422, 2018 | TEAD-Gal4/YAP UAS-luciferase luminescence | hit rate 1.4% among 640,000 | inhibition, % at 9.12 µM; in the data active means inhibition above about 32%;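 further: 0% = median of test compound wells and 100% = reference inhibitor wells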
Numbers without * were called inactive. Hits are enriched below; roughly 3.5% of the tested compounds scored in any of these assays.

What do the screens show for `CC(C)CS(=O)(=O)C1=NSC2=NC(=O)/C(=C\c3ccc([N+](=O)[O-])o3)C(=N)N21`?
FBW7 activator: 0; GPR151 activ: 0; MITF inh: 66*; TEAD-YAP block: 0

How did COC(=O)C1=NN(C(=O)Cc2ccccc2)C(O)(C(C)(C)C)C1 (stereo not drawn) do in these assays?
FBW7 activator: 2.0*; GPR151 activ: 0; MITF inh: 16; TEAD-YAP block: -1

How did CCCn1cc(SCC(=O)Nc2ccc(OCC)cc2)c2ccccc21 do in these assays?
FBW7 activator: 0; GPR151 activ: 0; MITF inh: -11; TEAD-YAP block: 20

Results for CC1=CSC2=NC(=O)/C(=C/c3cc(C)n(-c4ccccc4C)c3C)C(=N)N12 ?
FBW7 activator: 0; GPR151 activ: 0; MITF inh: 15; TEAD-YAP block: 68*

What do the screens show for `CC(C)C(=O)N1CCN(S(=O)(=O)c2ccccc2[N+](=O)[O-])CC1`?
FBW7 activator: 0; GPR151 activ: -2; MITF inh: 6; TEAD-YAP block: 7

What do the screens show for `Oc1ccc(-c2cnc3c(N4CCOCC4)nccn23)cc1`?
FBW7 activator: 0; GPR151 activ: -1; MITF inh: 45; TEAD-YAP block: 79*

What do the screens show for `O=C(c1cc(F)c(F)cc1F)N1CCN2C(=O)[C@@H]3CCCN3C(=O)[C@H]2C1`?
FBW7 activator: 0; GPR151 activ: 0; MITF inh: -2; TEAD-YAP block: -6

Results for COc1ccc2cc3c(N)nn(C(=O)c4ccc(Br)o4)c3nc2c1 ?
FBW7 activator: 0; GPR151 activ: 0; MITF inh: 14; TEAD-YAP block: 43*

What do the screens show for `COc1cc(CNc2ccccc2)cc(OC)c1OC`?
FBW7 activator: 0; GPR151 activ: 1; MITF inh: 1; TEAD-YAP block: -10

How did Cc1ccc(NS(=O)(=O)c2ccc3c(c2)OCCN3C)c(Cl)c1 do in these assays?
FBW7 activator: 0; GPR151 activ: 4; MITF inh: 2; TEAD-YAP block: 16

How did O=C(CC(=O)N1CCc2ccccc21)N1CCc2ccccc21 do in these assays?
FBW7 activator: 0; GPR151 activ: -1; MITF inh: 11; TEAD-YAP block: 12

Results for CC1(C)CC(=O)C=C(NNC(=O)Cc2ccccc2)C1 ?
FBW7 activator: 1; GPR151 activ: -1; MITF inh: 4; TEAD-YAP block: -2

What do the screens show for `CCCC(=O)NC(c1ccccc1)c1ccc2cccnc2c1O` (stereo not drawn)?
FBW7 activator: -2; GPR151 activ: -1; MITF inh: 50; TEAD-YAP block: 85*

How did O=C(COc1ccc(Cl)cc1Cl)Nc1cccc(-c2cn3c(n2)SCC3)c1 do in these assays?
FBW7 activator: 0; GPR151 activ: 0; MITF inh: 8; TEAD-YAP block: 69*

What do the screens show for `CCOC(=O)c1cc(C)sc1NC(=O)c1ccccc1F`?
FBW7 activator: 0; GPR151 activ: 0; MITF inh: -1; TEAD-YAP block: 17

What do the screens show for `OCc1cccc(-c2cnn3c(NCCCN4CCOCC4)ccnc23)c1`?
FBW7 activator: 0; GPR151 activ: -1; MITF inh: -4; TEAD-YAP block: 28

Results for COc1cc(Nc2nc(NCCN3CCOCC3)c3ncn(-c4ccsc4)c3n2)cc(OC)c1OC ?
FBW7 activator: 0; GPR151 activ: 1; MITF inh: -9; TEAD-YAP block: 49*

Results for COc1ccc2c(c1)C(=NNC(N)=S)c1cc(OC)ccc1-2 ?
FBW7 activator: 0; GPR151 activ: 0; MITF inh: 44; TEAD-YAP block: 50*

How did COC(=O)c1ccc(/C=N/NC(=O)c2ccoc2C)cc1 do in these assays?
FBW7 activator: 0; GPR151 activ: -9; MITF inh: -7; TEAD-YAP block: 35*

Results for O=[N+]([O-])c1ccc(N2CCCC(CO)C2)nc1 (stereo not drawn) ?
FBW7 activator: 0; GPR151 activ: 1; MITF inh: -17; TEAD-YAP block: -7

Results for c1ccc(-n2cnc3c(NCc4nc5ccccc5[nH]4)nc(Nc4ccccn4)nc32)cc1 ?
FBW7 activator: 0; GPR151 activ: -1; MITF inh: -3; TEAD-YAP block: 53*

What do the screens show for `Nc1ccc2nc(-c3ccc(O)cc3)sc2c1`?
FBW7 activator: 0; GPR151 activ: -10; MITF inh: 11; TEAD-YAP block: 76*

Results for COC(=O)c1cccc(NC(=O)c2cc(OC)c(OC)c(OC)c2)c1 ?
FBW7 activator: 1; GPR151 activ: 0; MITF inh: 3; TEAD-YAP block: 3

What do the screens show for `COc1cc(C(=O)/C=C/c2ccc(OCC(N)=O)cc2)cc(OC)c1OC`?
FBW7 activator: 2.0*; GPR151 activ: 0; MITF inh: 14; TEAD-YAP block: -1

What do the screens show for `c1cn2cc(Cc3nnc4n3CCCCC4)nc2s1`?
FBW7 activator: -1; GPR151 activ: -1; MITF inh: 5; TEAD-YAP block: -2

Results for O=C1CCCC2=C1C(c1ccccc1Cl)n1nc(-c3ccccc3)nc1N2 (stereo not drawn) ?
FBW7 activator: 0; GPR151 activ: 0; MITF inh: 5; TEAD-YAP block: -6

How did CCOC(=O)N1CCC(NC(=O)Cn2c3ccccc3c(=O)c3cc(Cl)ccc32)CC1 do in these assays?
FBW7 activator: 0; GPR151 activ: 0; MITF inh: -14; TEAD-YAP block: 6

How did O=C(Oc1ccc(/C=C/c2ccncc2)cc1)c1ccncc1 do in these assays?
FBW7 activator: 0; GPR151 activ: -7; MITF inh: -4; TEAD-YAP block: 48*

What do the screens show for `Cc1cc(/C=C2/C(=O)NC(=S)N(Cc3ccco3)C2=O)c(C)n1C`?
FBW7 activator: -1; GPR151 activ: 0; MITF inh: 77*; TEAD-YAP block: 0

How did Fc1ccc(-n2cc(-c3ccccc3)c3c(NCCc4ccc(Cl)cc4)ncnc32)cc1 do in these assays?
FBW7 activator: 0; GPR151 activ: 3; MITF inh: -6; TEAD-YAP block: 2

What do the screens show for `O=C1NC(=S)N/C1=C/c1ccc2c(c1)OCO2`?
FBW7 activator: 0; GPR151 activ: 1; MITF inh: 15; TEAD-YAP block: 36*

What do the screens show for `O=C(NCC1CCC2(CCN(C(=O)c3n[nH]c4c3CCC4)CC2)O1)c1ccccc1F` (stereo not drawn)?
FBW7 activator: 0; GPR151 activ: 1; MITF inh: -1; TEAD-YAP block: 14

Results for COc1ccc2c(c1)CC(c1nc3c(C)c(C)c(-c4ncnc5[nH]ccc45)cc3[nH]1)CO2 (stereo not drawn) ?
FBW7 activator: 0; GPR151 activ: 0; MITF inh: 23; TEAD-YAP block: 8

How did O=C(Nc1ccccc1F)c1ccc(S(=O)(=O)N2CCc3ccccc3C2)cc1 do in these assays?
FBW7 activator: 0; GPR151 activ: 2; MITF inh: 9; TEAD-YAP block: 40*

What do the screens show for `O=C(Nc1cccc2ncccc12)c1ccc(N2CCCCC2)c([N+](=O)[O-])c1`?
FBW7 activator: 0; GPR151 activ: 1; MITF inh: -12; TEAD-YAP block: 32*

What do the screens show for `CCN(CC)C(=O)CSc1nc(O)cc(=O)n1-c1ccc(Cl)c(Cl)c1`?
FBW7 activator: 1; GPR151 activ: -2; MITF inh: -12; TEAD-YAP block: 5

How did Cc1ccc(-n2c(SCC(=O)N3CCCC3)nc3c(sc(=S)n3-c3ccccc3C)c2=O)cc1 do in these assays?
FBW7 activator: 0; GPR151 activ: 0; MITF inh: 39; TEAD-YAP block: 3
